# High-throughput results (PubChem)
# RE007 growth inh – less growth of the S. pombe RE007 Vpr strain; S. pombe RE007 Vpr strain, BacTiter-Glo ATP luminescence, 24 h; Potency, µM (titrated, usually from 92.2 µM), usual class: inhibitors; hit rate 0.21% among 360,000; active = well fitted falling curve with a large enough effect; inconclusive = small, poorly fitted or top-dose-only effect; inactive = no such curve, though single readings can be large or run the other way; note: nearly all actives have a fitted effect of over 50% in size
#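 Fission yeast strain RE007, carrying one chromosomally integrated HIV-1 vpr copy, was seeded at OD 0.01 in PMG+AL medium with 23 nL pinned compound. After 24 h at 30 °C and 99% humidity, viability was read by BacTiter-Glo luminescence.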
# Pf growth 48h – P. falciparum growth inhibition at 48 hours (one generation); P. falciparum luciferase growth in erythrocytes, 48 h; hit rate 5.9% among 310,000; AID 504832; Potency, µM (doses to about 28.7 µM), usual class: inhibitors
#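 Luciferase-expressing P. falciparum in infected erythrocytes (2% hematocrit, 0.1% parasitemia final) in RPMI 1640/0.5% Albumax were exposed to compound for 48 hours at 37 C, 5% CO2; growth read as luminescence.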
# SARS PLP yeast – blocks SARS-CoV papain-like protease in a yeast assay. S. cerevisiae expressing SARS-CoV PLpro, growth rescue. Potency, µM (top dose mostly 32.9 µM), usual class: activators. hit rate 0.19% among 330,000. AID 485353; calls by dose curve; note: nearly all actives have a fitted effect of over 55% in size
# NS1 function inh – inhibitors of influenza NS1 protein function; AID 2326; hit rate 0.4% among 270,000; Potency, µM (doses to about 46.1 µM); calls by dose curve; note: actives are rising curves; nearly all actives have a fitted effect of over 50% in size
#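 In this qHTS, NS1 from influenza A is expressed in budding yeast, where it slows growth. Cells are switched from glucose to 2% galactose medium (pH 6.0, -URA), treated with compound, and growth recovery is read at OD600.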
# Pf growth 96h – P. falciparum growth inhibition at 96 hour, primary screen for plastid delayed-death inhibitors; hit rate 6.9% among 320,000; P. falciparum luciferase reporter growth, 96 h; Potency, µM (series often up to 28.7 µM), usual class: inhibitors
#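 Delayed-death screen, second-generation endpoint: infected erythrocytes, 2% hematocrit, 0.05% parasitemia final; 96 hours at 37 C, 5% CO2; luciferase detection reagent; luminescence decrease equals reduced growth.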
# Numbers stand for hits; . = inactive; ? = inconclusive; / = no result given; [ ] = another dose, or the depositor's remark. Shown are actives, neighbours in structure and some others; about 9.5% of the full set was active somewhere. Unless noted, calls come from the whole dose curve; as a rule, active = well fitted inhibition curve with a large enough effect; inconclusive = small, poorly fitted or top-dose-only effect, or another doubt; inactive = no such curve, though single readings can be large or run the other way.
SMILES,RE007 growth inh,Pf growth 48h,SARS PLP yeast,NS1 function inh,Pf growth 96h
CCOc1ccc(N(CC(=O)NCCSCc2ccco2)S(=O)(=O)c2ccc(C)cc2)cc1,.,?,.,?,8.3µM
COC(=O)[C@@]1(Cc2ccc(F)cc2)[C@H]2c3cc(C(=O)N4CCCC4)n(CCO)c3C[C@H]2CN1C(=O)c1ccccc1,.,3.7µM,.,.,6.6µM
O=C(CN(Cc1ccco1)C(=O)c1ccc(F)cc1)Nc1ccccc1Br,.,/,.,/,/
CCOC(=O)c1ccc(N(CCC2CO2)S(=O)(=O)c2ccc(C)cc2)cc1 (stereo not given),.,/,/,/,/
CN(c1ccccc1)c1nc(N2CCCC2)nc(-n2ccnc2)n1,?,5.22µM,.,.,?
O=C(Nc1cccc(S(=O)(=O)N2CCOCC2)c1)c1cc([N+](=O)[O-])ccc1N1CCOCC1,.,.,.,/,.
O=C(c1cccc(F)c1)N(Cc1nc2ccccc2c(=O)[nH]1)C1CCCC1,.,6.6µM,.,.,?
N#C/C(=C\NC(=S)c1ccncc1)c1nc2ccccc2s1,/,/,/,.,/
O=C(NCC(c1ccco1)N1CCCCC1)c1ccc(OCc2ccccc2)cc1 (stereo not given),.,?,.,/,?
CC(C)(C)c1cc(NC(=O)Nc2ccc(Cl)cc2Cl)no1,.,?,.,.,.
COc1ccc(C2=NOC(C(=O)Nc3cc(C)on3)C2)cc1 (stereo not given),.,/,.,.,9.3µM
CCOc1ccc(/C=C/C(=O)c2cc(Br)ccc(=O)c2O)cc1,.,10µM,.,.,9.3µM
OC1CCN(Cc2cn(Cc3ccccc3)nc2-c2cc3ccccc3o2)CC1,.,13µM,.,.,.
O=C(c1ccco1)N1CCN(c2ncnc3scc(-c4ccccc4)c23)CC1,.,/,.,.,.
CCCCn1c(N)c(N(CCOC)C(=O)CSc2nc3ccc(C)cc3[nH]2)c(=O)[nH]c1=O,.,?,.,.,9.3µM
CC(=O)Nc1ccc(CN2CCN(C3CCCC3)C(CCO)C2)cc1 (stereo not given),.,.,.,.,8.28µM
CCOC(=O)C(NC(=O)c1ccc(OC)cc1)(OCC1(CC)COC1)C(F)(F)F (stereo not given),.,13µM,.,.,13µM
COc1ccc(CN(C)C(C)C(=O)Nc2ccc(S(=O)(=O)N3CCCC3)cc2)c(OC)c1OC (stereo not given),/,7.4µM,.,.,4.1µM
CCN1CCCC1CNc1ncnc2c1[nH]c1ccc(Cl)cc12 (stereo not given),.,0.66µM,.,.,1.5µM
O=C(C1CCN(c2nc(-c3ccccc3)nc3c2CCC3)CC1)N1CCC(O)CC1,.,3.7µM,/,.,?
Cc1cc[n+](C(C)C(=O)c2ccc(-c3ccccc3)cc2)cc1 (stereo not given),.,1.2µM,.,/,.
COc1ccc(CN2CCC(CO)(CCOc3ccccc3)CC2)c(OC)c1C,.,3.7µM,.,.,.
CCCCCCNc1c([N+](=O)[O-])c(=O)sc2ccccc12,.,7.4µM,.,/,.
CCN(C[C@H]1N[C@@](CC)(C(=O)OC)[C@H]2C(=O)N(Cc3ccccc3)C(=O)[C@@H]12)C(=O)Nc1ccc(Cl)cc1,.,/,.,/,/
NC(=O)C1CCN(c2ncnc3c2c(-c2ccccc2)cn3-c2ccccc2)CC1,.,/,.,.,10µM
SMILES,RE007 growth inh,Pf growth 48h,SARS PLP yeast,NS1 function inh,Pf growth 96h
COc1ccccc1N1CCN(CC(=O)Nc2nc(C)c(C(=O)N(C)C)s2)CC1,.,.,.,.,15µM
COc1cccc(NC(=O)CN(C)C(=O)c2cc(C)oc2C)c1,.,.,.,/,.
CCOC(=O)c1cnc(-n2nc(C)cc2C)nc1Nc1ccccc1OC,/,?,.,.,?
CCCCNCc1cc(Cl)c(OCCC)c(OCC)c1,.,/,?,.,8.3µM
O=C(Nc1ccc([N+](=O)[O-])cc1)Nc1nc(-c2ccc(Cl)s2)cs1,.,1.9µM,.,.,?
COCCn1c(Sc2nc(C)cs2)nc2c1c(=O)[nH]c(=O)n2C,.,.,.,.,13µM
O=C(Nc1ccc(OC(F)(F)F)cc1)NC1CCC(Oc2ccc(C(=O)O)cc2)CC1 (stereo not given),.,?,.,/,.
CC(=O)NC(c1ccco1)c1cc(Cl)c2ccccc2c1O (stereo not given),/,.,.,/,.
COc1ccc(CNC(=O)CCC(=O)N2CCN(S(=O)(=O)c3ccc(Cl)cc3)CC2)cc1,.,.,.,/,?
CCc1cccc2c(C(=O)CSc3nnc(-c4ccncc4)n3C)c[nH]c12,.,?,.,?,10µM
COc1cccc(C2c3[nH]c4ccccc4c3CCN2C(=O)c2ccccc2F)c1OC (stereo not given),.,9.3µM,.,.,?
O=c1c(Cl)c(NCc2ccccc2)cnn1C12CC3CC(CC(C3)C1)C2,.,?,.,.,10µM
O=c1c2c([nH]c3ccccc13)C(=C1CCCC1)CC2,.,13µM,.,.,.
C=CCOC(=O)C1=C(C)OC(N)=C(C#N)C1c1ccccc1F (stereo not given),.,/,.,.,/
O=C(c1ccccc1)N(Cc1nc2ccccc2c(=O)[nH]1)C1CCCCC1,.,.,.,.,.
CC(=O)N1[C@H](Cc2ccccc2)C=C[C@]1(C)C(=O)NCc1ccccn1,.,.,.,.,.
CC(=O)NC(Cc1ccc(F)cc1)C(=O)NC1CCN(C(=O)NCc2ccccc2)CC1 (stereo not given),.,.,.,.,.
COc1cc(OC)cc(-c2cc3nc(C)cc(N4CCN(C(=O)c5ccco5)CC4)n3n2)c1,/,/,.,.,1.9µM
O=C(Nc1ccc(Oc2ccc(NC(=O)Nc3ccc([N+](=O)[O-])cc3)cc2)cc1)Nc1ccc([N+](=O)[O-])cc1,.,?,.,.,?
CN(C(=O)c1ccc(NC(=O)Cc2ccc(NC(=O)C3CCN(C(=O)C4CCC4)CC3)cc2)cc1)C1CC1,.,?,.,/,9.3µM
Cc1noc(C)c1COC(=O)CCCc1c[nH]c2ccccc12,.,12µM,.,.,?
CC(C)(C)c1ccc(OCCNCc2ccccc2)cc1,.,.,.,.,.
O=C(CCl)NC(Cc1ccccc1)c1ccccc1 (stereo not given),.,?,.,.,10µM
O=C(Nc1ccccc1-c1nc2ccccc2[nH]1)c1sc2ccccc2c1Cl,/,.,.,.,.
COC(=O)C(C)N(C(=O)c1cccc2ccccc12)c1c(C)cccc1C (stereo not given),.,15µM,.,.,/
SMILES,RE007 growth inh,Pf growth 48h,SARS PLP yeast,NS1 function inh,Pf growth 96h
OC(c1ccc(F)cc1)c1nc(-c2cccc(F)c2)cs1 (stereo not given),.,/,/,/,/
Cc1ccc(C(=O)C(OC(=O)CNS(=O)(=O)c2ccccc2)c2ccccc2)cc1 (stereo not given),.,?,.,.,.
Cc1cc(C)c2nc(Cl)c(Cl)nc2c1,.,.,.,.,.
Cc1ccc(NS(=O)(=O)c2ccc(C(=O)N3CCCCCCC3)cc2)cc1,.,?,.,.,2.08µM
O=C(CCN1C(=O)C2CCCCC2C1=O)N1CCN(S(=O)(=O)c2c(F)cccc2F)CC1 (stereo not given),.,.,.,/,.
C[C@H](CN(C)C)C(=O)c1ccccc1C(=O)O,/,/,/,.,/
Cc1ncsc1CCOC(=O)C1C2CC3CC(C2)CC1C3 (stereo not given),.,?,.,.,13µM
COc1cc(/C=C(/C#N)c2ccc(F)cc2)ccc1Oc1ccc([N+](=O)[O-])cn1,.,4.7µM,.,.,.
COC(=O)[C@@]1(Cc2ccc(OC)cc2)[C@H]2c3cc(C(=O)N(C)C)n(CCSCCO)c3C[C@H]2CN1C(=O)c1ccccc1,.,2.3µM,.,.,5.2µM
